# In PubChem BioAssay AID652115 (Broad Institute, 2013):
# Values joined by “and” are separate entries in the source; they are usually repeats but may differ in a detail not shown here. Identical values can stand only once. The campaign covered roughly 330,000 compounds. About 3,800 (1.2%) were called active. No stated cut-off is given here; in the data, active means inhibition above about 15%; inconclusive means no clear call, values can overlap the other calls; inactive means below that. The list comes from a sample in which actives are over-represented; it also holds similar structures and randomly drawn compounds. Some compounds were tested as several samples or in several runs, with calls that do not always agree.
# Molecular target: NAD-dependent protein deacylase sirtuin-5, mitochondrial (Homo sapiens) (UniProt Q9NXA8)
# Experiment: SIRT5 desuccinylase inhibitors, primary screen, biochemical, fluorescence imaging, single point, set 5 (AID 652115)
# Details: Purified SirT5, succinyl-peptide AMC, trypsin-coupled fluorescence; at 15 µM; stronger effect = higher value
# Sequence of NAD-dependent protein deacylase sirtuin-5, mitochondrial (Homo sapiens) (Q9NXA8 whole entry, looked up): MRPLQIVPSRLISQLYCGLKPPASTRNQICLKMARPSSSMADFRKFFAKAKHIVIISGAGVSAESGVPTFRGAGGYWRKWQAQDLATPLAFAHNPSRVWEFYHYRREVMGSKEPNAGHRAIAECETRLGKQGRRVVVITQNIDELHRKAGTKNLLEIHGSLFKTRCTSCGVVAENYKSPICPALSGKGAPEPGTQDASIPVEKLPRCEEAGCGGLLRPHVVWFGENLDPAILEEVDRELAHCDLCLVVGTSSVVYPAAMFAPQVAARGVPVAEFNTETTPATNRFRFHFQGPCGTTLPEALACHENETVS
row,Structure (SMILES),inhibition
1,C[C@@H]1CCCCO[C@H](CN(C)S(=O)(=O)c2cn(C)cn2)[C@@H](C)CN([C@@H](C)CO)C(=O)c2cc(NC(=O)c3ccncc3)ccc2O1,0.794% (inactive)
2,CS(=O)(=O)Nc1ccc2c(c1)[C@H]1C[C@@H](CC(=O)NCCc3ccccc3)O[C@@H](CO)[C@H]1O2,21.9% (active)
3,C[C@@H]1CN([C@@H](C)CO)S(=O)(=O)c2ccc(C#CCN(C)C)cc2O[C@@H]1CN(C)C(=O)CC1CC1,1.11% (inactive)
4,COc1ccc(S(=O)(=O)NCC(=O)NCc2cc(=O)n(C)c(=O)n2C)cc1F,-2% (inactive)
5,COc1ccc(Br)cc1/C=N/Nc1ccc(Cl)c(C(=O)O)c1,-8.87% (inactive)
6,C[C@@H]1CN([C@H](C)CO)C(=O)Cc2cc(NC(=O)CCC(F)(F)F)ccc2O[C@@H]1CN(C)Cc1ccncc1,-3.99% (inactive)
7,CCCCN(C(=O)c1ccc(S(=O)(=O)N2CCOCC2)cc1)C1CCS(=O)(=O)C1 (stereo not given),2.17% (inactive)
8,CCOC(=O)c1c(NC(=O)C2(C)Cc3ccccc3C(=O)O2)sc2c1CCCC2 (stereo not given),-3.61% (inactive)
9,C[C@@H]1CN([C@@H](C)CO)C(=O)c2cc(C#CC3CCCCC3)cnc2O[C@H]1CN(C)S(=O)(=O)c1ccccc1,17.9% (active)
10,C/C=C/c1cnc2c(c1)C(=O)N([C@@H](C)CO)C[C@@H](C)[C@@H](CN(C)C(=O)c1cnccn1)O2,-1.71% (inactive)
11,COc1cccc(S(=O)(=O)N2[C@@H]3CNC[C@H]2C3c2ccc(-c3cccc(C(=O)N(C)C)c3)cc2)c1 (stereo not given in full),3.63% (inactive) and 4.46% (inactive)
12,CCN(CC(=O)Nc1ccc2c(c1)OCO2)S(=O)(=O)c1ccccc1,-11.2% (inactive)
13,CCc1nnc(NC(=O)CCC(=O)N2CCN(c3cc(C)ccc3C)CC2)s1,18.5% (active)
14,O=C(COC(=O)c1ccc(Br)o1)NC12CC3CC(CC(C3)C1)C2,15.6% (active)
15,O=C(CC1CC1)Nc1ccc2c(c1)[C@@H]1C[C@@H](CC(=O)NC3CCCCC3)O[C@@H](CO)[C@@H]1O2,-2.5% (inactive)
16,CC(C)NC(=O)N(C)C[C@@H]1Oc2c(NC(=O)c3cnccn3)cccc2C(=O)N([C@@H](C)CO)C[C@@H]1C,-2.42% (inactive)
17,CN1c2ccc(-c3cccc(F)c3)cc2[C@@H]2[C@@H](CCN2C(=O)Nc2ccccc2F)[C@@H]1CO,-18.1% (inactive)
18,COCC(=O)Nc1ccc2c(c1)OC[C@H](C)N(C(=O)c1cnccn1)C[C@@H](C)[C@@H](OC)CN(C)C2=O,10.6% (inactive)
19,O=C(CSc1nc2ccccc2c(=O)[nH]1)Nc1nc(-c2ccc(Br)cc2)cs1,-5.37% (inactive)
20,CCC(=O)N(C)C[C@@H]1Oc2ncc(C#CCC3CCCC3)cc2C(=O)N([C@@H](C)CO)C[C@H]1C,2.53% (inactive)
21,N#Cc1c(N2CCCCC2)nc(N)c2c(N)nc(SCC(=O)O)cc12,7.29% (inactive)
22,C[C@@H]1CN([C@H](C)CO)S(=O)(=O)c2ccc(C#C[C@@H](C)O)cc2O[C@@H]1CN(C)Cc1ccc(-c2ccccc2)cc1,27% (active) and 4.33% (inactive) and -0.184% (inactive)
23,C[C@@H]1CN([C@H](C)CO)C(=O)c2cc(NS(=O)(=O)c3cccs3)ccc2O[C@@H](C)CCCCO[C@H]1CN(C)Cc1ccc(C(F)(F)F)cc1,13.1% (inactive)
24,CO[C@H]1CN(C)C(=O)c2ccc(NC(=O)CC(F)(F)F)cc2OC[C@@H](C)N(C(=O)c2ccccc2F)C[C@@H]1C,4.25% (inactive)
25,C[C@H](CO)N1C[C@H](C)[C@H](CN(C)CC2CCCCC2)OCCCC[C@H](C)Oc2ccc(NC(=O)c3ccncc3)cc2C1=O,2.1% (inactive)
26,C[C@@H]1CCCCO[C@@H](CN(C)S(C)(=O)=O)[C@H](C)CN([C@@H](C)CO)C(=O)c2cc(NS(=O)(=O)c3ccc(F)cc3)ccc2O1,1.65% (inactive)
27,Cc1cnc(C)c(N2CCN(C(=O)C3CCC(=O)N(CCc4cccc(F)c4)C3)CC2)n1 (stereo not given),-3.12% (inactive)

row,Structure (SMILES),inhibition
1,C/C(=N\Nc1nncc2ccccc12)c1ccc(Cl)c([N+](=O)[O-])c1,2.12% (inactive)
2,C[C@H]1CN([C@@H](C)CO)C(=O)Cc2cc(NS(=O)(=O)c3ccccc3)ccc2O[C@H]1CN(C)Cc1ccc(C(=O)Nc2ccccc2N)cc1,18.7% (active)
3,CCOC(=O)c1c(NC(=S)Nc2ccccc2C)sc2c1CCC2,22.8% (active)
4,COc1ccccc1-c1nnc(NC(=O)c2cccc(N3C(=O)CCC3=O)c2)o1,1.38% (inactive)
5,COCC(=O)N(C)C[C@@H]1Oc2cc(C#Cc3cccnc3)ccc2S(=O)(=O)N([C@H](C)CO)C[C@H]1C,-3.01% (inactive)
6,C[C@H]1CN([C@@H](C)CO)S(=O)(=O)c2ccc(-c3cccc(F)c3)cc2O[C@@H]1CN(C)C,-1.74% (inactive) and 0.129% (inactive) and -10.4% (inactive)
7,O=C(C[C@H]1CC[C@H]2[C@@H](COC[C@@H](O)CN2Cc2nccs2)O1)NCc1ccccc1Cl,16.4% (active)
8,Cc1ccc(S(=O)(=O)Nc2ccc3c(c2)C(=O)N([C@@H](C)CO)C[C@@H](C)[C@H](CN(C)Cc2ccc4c(c2)OCO4)OCCCC[C@@H](C)O3)cc1,4.41% (inactive)
9,COc1ccccc1OCC(=O)O/N=C(\N)c1ccccn1,0.993% (inactive)
10,O=C(CN1CCOCC1)N[C@@H]1CC[C@@H](CCNC(=O)C2CCCCC2)O[C@@H]1CO,7.91% (inactive)
11,CCC(=O)N1CC(=O)N2[C@@H](CO)[C@@H](c3ccc(C#CC4CCCC4)cc3)[C@@H]2C1,-0.876% (inactive)
12,CC=Cc1ccc2n(c1=O)C[C@@H]1[C@@H](CO)[C@H](C(=O)N3CCCCC3)[C@H]2N1C(=O)C1CCC1 (mixture of isomers),-13.5% (inactive)
13,Cc1nn(-c2ccccc2)c2c1c(C)c(CCC(=O)NCC1CCCO1)c(=O)n2C (stereo not given),39.7% (active)
14,CCN(c1ccccc1)S(=O)(=O)c1ccc(OCC(=O)N2CCCC2)cc1,-0.147% (inactive)
15,COc1ccccc1NC(=O)N1CCCCN2[C@H](CO)[C@H](c3ccc(C#CC4CC4)cc3)[C@@H]2C1,0.625% (inactive)
16,CCCC(=O)Nc1ccc2c(c1)C(=O)N(C)C[C@H](OC)[C@@H](C)CN(C(C)=O)[C@H](C)CO2,0.113% (inactive)
17,O=C(C[C@@H]1CC[C@H](NC(=O)NC2CCCCC2)[C@H](CO)O1)NCc1ccc(F)cc1,2.17% (inactive)
18,CO[C@@H]1CN(C)C(=O)c2cc(NC(C)=O)ccc2OC[C@H](C)N(C(=O)CC2CC2)C[C@@H]1C,0.181% (inactive)
19,COc1ccc2c3c(n(C)c2c1)[C@H](CO)N(C(C)=O)CC31CCN(Cc2cccnc2)CC1,-0.634% (inactive)
20,O=C(Cc1ccccn1)N1CC(=O)N2[C@H](CO)[C@@H](c3ccc(C#CC4CCCC4)cc3)[C@H]2C1,1.82% (inactive)
21,CC1CCN(C(=S)c2ccc(-c3ccc(Cl)cc3Cl)o2)CC1,17.1% (active)
22,C[C@H]1CN([C@@H](C)CO)S(=O)(=O)c2ccc(C#CCN(C)C)cc2O[C@@H]1CN(C)Cc1ccc(F)cc1,-1.1% (inactive)
23,C[C@@H](NC(=O)C[C@H]1C=C[C@@H](NC(=O)CN2CCOCC2)[C@@H](CO)O1)c1ccccc1,0.512% (inactive)
24,COCC#Cc1ccc([C@H]2[C@@H](CO)N3C(=O)CN(C(=O)C4CCCC4)C[C@@H]23)cc1,0.614% (inactive)
25,CC(Oc1ccccc1F)C(=O)NN (stereo not given),5.06% (inactive)
26,COc1ccc(NC(=O)c2ccccc2CC[N+](=O)[O-])cc1,-2.27% (inactive)
27,CC(C)CC#Cc1ccc2c(c1)O[C@H](CN(C)C(=O)CC1CC1)[C@@H](C)CN([C@@H](C)CO)S2(=O)=O,31.5% (active)

row,Structure (SMILES),inhibition
1,CCN(c1ccccc1)S(=O)(=O)c1ccc2[nH]c(=O)[nH]c2c1,23.9% (active)
2,Cc1cccc(-c2ccc(C3[C@@H]4CN(C(=O)Nc5ccc(C(F)(F)F)cc5)C[C@H]3N4)cc2)c1 (stereo not given in full),7.01% (inactive) and 16.1% (active)
3,C=C1c2c(Cl)ccc(O)c2C(O)=C2C(=O)[C@]3(O)C(O)=C(C(N)=O)C(=O)[C@@H](N(C)C)[C@@H]3[C@@H](O)C12 (stereo not given in full),35.9% (active)
4,C[C@@H]1CCCCO[C@H](CN(C)Cc2ccc(C(F)(F)F)cc2)[C@@H](C)CN([C@@H](C)CO)C(=O)c2cc(NC(=O)c3ccncc3)ccc2O1,15.9% (active)
5,Cc1ccc(S(=O)(=O)Nc2ccc3c(c2)C(=O)N([C@H](C)CO)C[C@H](C)[C@H](CN(C)S(=O)(=O)c2ccc(F)cc2)OCCCC[C@@H](C)O3)cc1,4.66% (inactive)
6,O=C1CN(Cc2ccc(F)cc2)C[C@H]2[C@@H](c3ccc(Br)cc3)[C@H](CO)N12,2.52% (inactive)
7,COc1ccc(S(=O)(=O)N(C)C[C@@H]2OCCCC[C@@H](C)Oc3ccc(NS(=O)(=O)c4ccccc4)cc3C(=O)N([C@@H](C)CO)C[C@H]2C)cc1,4.81% (inactive)
8,CCN(CCn1cccn1)C(=O)CC1C(=O)NCCN1Cc1cccc(OC)c1OC (stereo not given),16.5% (active)
9,C[C@@H](NC(=O)C[C@H]1C[C@H]2c3cc(NC(=O)Nc4ccccc4F)ccc3O[C@H]2[C@@H](CO)O1)c1ccccc1,2.15% (inactive)
10,COc1cccc(-c2ccc([C@H]3[C@H]4CN(C(=O)NC(C)C)CC(=O)N4[C@H]3CO)cc2)c1,1.38% (inactive)
11,O=C(C[C@@H]1CC[C@H](NC(=O)C2CCOCC2)[C@@H](CO)O1)Nc1ccccc1,-0.611% (inactive)
12,Cc1ccc(S(=O)(=O)N[C@H]2CC[C@@H](CC(=O)N3CCc4ccccc4C3)O[C@H]2CO)cc1,-2.83% (inactive)
13,Cc1csc(NC(=O)c2ccc(-c3ccc(Cl)cc3Cl)o2)n1,-0.507% (inactive)
14,CC1COc2ccccc2N1C(=O)c1cccnc1Cl (stereo not given),-1.34% (inactive)
15,C[C@@H]1CN([C@H](C)CO)S(=O)(=O)c2ccc(-c3cccc(F)c3)cc2O[C@H]1CN(C)S(=O)(=O)c1ccc(F)cc1,16.1% (active)
16,CC(C)c1nnc(NC(=O)CCC(=O)N2CCN(c3cccc(Cl)c3)CC2)s1,0.459% (inactive)
17,O=C(C[C@H]1CC[C@H]2[C@@H](COC[C@@H](O)CN2Cc2ccccc2)O1)N[C@@H]1CCN(Cc2ccccc2)C1,-3.08% (inactive)
18,C[C@H]1CN([C@@H](C)CO)C(=O)c2cc(NS(C)(=O)=O)ccc2O[C@H]1CN(C)C(=O)Nc1ccc(C(F)(F)F)cc1,-4.07% (inactive)
19,O=C(C1CCCCC1)N1CC2(C1)[C@H](c1ccccc1)[C@H](CO)N2CC1CCCC1,5.17% (inactive)
20,O=S1(=O)CC(N2CCN(CCO)CC2)CN1Cc1cn(Cc2cccc(Cl)c2)nn1 (stereo not given),-5.71% (inactive)
21,C[C@@H](NC(=O)C[C@H]1C[C@H]2c3cc(NC(=O)C4CCOCC4)ccc3O[C@H]2[C@@H](CO)O1)c1ccccc1,-0.41% (inactive)
22,CO[C@@H]1CN(C)C(=O)c2cc(NS(=O)(=O)c3cccc(F)c3)ccc2OC[C@@H](C)NC[C@@H]1C,-3.7% (inactive)
23,C[C@@H]1CN([C@@H](C)CO)S(=O)(=O)c2ccc(-c3ccc(F)cc3)cc2O[C@@H]1CN(C)CC1CC1,-1.76% (inactive)
24,COc1ccc(C2NC(=O)N(C)C(C)=C2[N+](=O)[O-])cc1 (stereo not given),2.48% (inactive)
25,COc1ccc(NC(=O)Nc2ccc3c(c2)CC(=O)N([C@@H](C)CO)C[C@H](C)[C@@H](CN(C)Cc2ccc4c(c2)OCO4)O3)cc1,3.53% (inactive)
26,O=C(NCCc1ccc(F)cc1)c1n[nH]c2ccccc12,9.38% (inactive)
